Bioassay records from PubChem.
Most compounds without a hit are left out; they make up all but 3.3% or so of the library.
ERb SRC1 inh – inhibitors of ERβ-SRC1 coactivator interaction, primary screen, biochemical, TR-FRET, ERβ LBD, SRC-1 peptide | Estrogen receptor beta (Homo sapiens), Q92731 | TR-FRET ER-beta LBD / SRC1-Cy5 peptide binding; receptor agonist-loaded with 1 µM estradiol | inhibition, % at 25.6 µM | hit rate 1.3% among 86,000;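 active = compounds whose percent inhibition of the receptor-coactivator binding signal exceeds about 50% in the single-dose screen, limit read from the data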;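 also: 0% = receptor plus peptide wells without compound and 100% = peptide-only wells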
FAK inh – FAK kinase inhibitors, primary screen, biochemical | inhibition, %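 (tested at 7 µM)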 | biochemical FAK kinase activity assay | hit rate 0.84% among 97,000 | Focal adhesion kinase 1 (Homo sapiens), Q05397; in the data active = inhibition above about 19%;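 also: 0% = DMSO and 100% = reference compound high control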
Smad3 inh – Smad3/FoxH1 peptide binding inhibitors, primary screen, biochemical, TR-FRET; Mothers against decapentaplegic homolog 3 (Homo sapiens), P84022; TR-FRET Smad3/Dy647-FoxH1 peptide binding, europium anti-His; inhibition, % at 25 µM; hit rate 0.29% among 88,000;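 active = compounds that reduce the energy-transfer binding signal between the protein and its labelled peptide by more than half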;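 also: 0% = Smad3 plus labelled peptide maximal FRET and 100% = peptide-only background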
Target sequence (P84022 whole entry, looked up): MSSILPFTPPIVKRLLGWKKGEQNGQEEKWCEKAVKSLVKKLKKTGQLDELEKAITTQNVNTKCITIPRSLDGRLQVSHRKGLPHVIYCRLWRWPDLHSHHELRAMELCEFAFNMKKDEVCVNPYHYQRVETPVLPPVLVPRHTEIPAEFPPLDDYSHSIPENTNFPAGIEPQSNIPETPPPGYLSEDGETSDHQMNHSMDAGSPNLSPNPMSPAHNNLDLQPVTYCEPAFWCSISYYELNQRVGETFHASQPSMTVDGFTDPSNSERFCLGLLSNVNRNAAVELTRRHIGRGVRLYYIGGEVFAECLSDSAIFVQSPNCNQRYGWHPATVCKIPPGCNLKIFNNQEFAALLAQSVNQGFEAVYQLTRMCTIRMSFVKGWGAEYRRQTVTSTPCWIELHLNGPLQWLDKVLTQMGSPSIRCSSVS
ERa SRC1 inh – ERα–SRC-1 coactivator interaction inhibitors, primary screen, biochemical, TR-FRET, ERα LBD, estradiol-bound; hit rate 1.7% among 86,000; TR-FRET ER-alpha LBD / SRC-1 peptide; Estrogen receptor (Homo sapiens), P03372; inhibition, % at 25.6 µM; in the data active = inhibition above about 50%;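 also: 0% = receptor plus peptide control and 100% = peptide only without receptor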
ERa SRC1 pot – enhancers of ERα–SRC-1 coactivator binding, primary screen, biochemical, TR-FRET, ERα LBD, low estradiol. TR-FRET ERalpha-LBD/SRC-Cy5 coactivator binding, 2 h; 100 = basal binding, no effect. Estrogen receptor (Homo sapiens), P03372. coactivator binding (% of control), % at 25.6 µM. hit rate 1.3% among 86,000. AID 639, 2007; in the data active = activity above about 200%;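 also: binding measured in presence of low estradiol as agonist stimulus; 0% = peptide alone without receptor and 100% = receptor with peptide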
Active calls of the source: *; . = no result given; [ ] = dose if it differs, or a comment.

SMILES | ERb SRC1 inh | FAK inh | Smad3 inh | ERa SRC1 inh | ERa SRC1 pot
Cc1cc2cc(CNC(=O)c3cccs3)ccc2n1C | 46.8 | . | 12.1 | 74.8*[fluorescence artefact?] | 64.6
Cc1cc(NC(=O)CSc2nc3c(c(-c4cccnc4)c2C#N)CCC3)no1 | 18.6 | -14.4 | -295.8 | 21.6 | 257.7*[fluorescence artefact?]
CCc1cccc(CC)c1NC(=O)C1CC(=O)N(c2ccc3c(c2)OCCO3)C1 (stereo not given) | . | -1.7 | . | . | .
C=CCOc1ccc(Br)cc1/C=N/O | 22.1 | 6.0 | -11.4 | -0.7 | 110.7
CCOC(=O)c1[nH]c2ccc(Cl)cc2c1NC(=O)c1nonc1C | 9.6 | 5.5 | -16.9 | 13.6 | 221.4*[fluorescence artefact?]
Cc1cc(S(=O)(=O)N(Cc2ccc(F)cc2)CC2CCCO2)ccc1-n1cnnn1 (stereo not given) | 62.9* | -1.2 | 2.6 | -0.6 | 120.2
CCSC(SCC)[C@H](O)[C@@H](O)[C@H](O)[C@H](O)CO | 1.2 | . | 10.4 | -5.5 | 774.5*[fluorescence artefact?]
Cc1ccccc1Nc1nc(CSc2nnc(-c3ccoc3C)n2C)cs1 | 7.4 | -2.6 | 1.2 | 0.1 | 92.3
Cc1cc2ccccc2n1CCNC(=O)c1ccc(S(=O)(=O)N2CCOCC2)cc1 | 31.0 | . | 7.2 | 70.0*[fluorescence artefact?] | 97.9
O=C(O)CCn1cnc2c(=S)nc[nH]c21 | . | . | 52.6* | . | .
COC(=O)C1=C(C)NC(C)=C(C(=O)OC)C1c1cc2cc(C)ccc2[nH]c1=O | 4.3 | -3.0 | 0.3 | 0.8 | 113.7
CC1=C(C#N)C2C(/C1=N/O)C2(C)C (stereo not given) | -1.0 | -0.9 | 0.6 | 5.3 | 111.1
CC(C)(C)c1cc2c(O)c(c1)Cc1cc(C(C)(C)C)cc(c1O)Cc1cc(C(C)(C)C)cc(c1O)Cc1cc(C(C)(C)C)cc(c1O)Cc1cc(C(C)(C)C)cc(c1O)Cc1cc(C(C)(C)C)cc(c1O)Cc1cc(C(C)(C)C)cc(c1O)Cc1cc(C(C)(C)C)cc(c1O)C2 | . | . | 15.7 | . | .
NC(=O)c1nsc(C(=O)N(CC(=O)NCc2ccco2)c2ccccc2F)c1N | -12.6 | 23.7* | -2.0 | -10.6 | 93.2
CCN1CCN(c2cc(C)c3cc(NC(=O)c4ccc(OC)c(OC)c4)ccc3n2)CC1 | 20.6 | 12.1 | 9.4 | 14.6 | 81.2
CC(=O)c1c(COC(=O)c2ccncc2)nc2ccccc2[n+]1[O-] | 61.8*[fluorescence artefact?] | 3.2 | 10.4 | 49.8 | 33.7
O=c1/c(=C/c2ccccn2)sc2nc3ccccc3n12 | 47.3 | 16.6 | 19.3 | 90.3*[fluorescence artefact?] | 68.1
O=C(CSc1oc(-c2ccco2)nc1S(=O)(=O)c1ccc(Cl)cc1)NCC1CCCO1 (stereo not given) | 43.1 | 0.2 | -8.7 | 53.9*[fluorescence artefact?] | 43.8
C=CCn1c(=N)c(C(=O)OCC)cc2c(=O)n3cc(C)ccc3nc21 | 0.4 | . | 4.3 | 6.6 | 117.5
COc1ccc(-n2c(O)c(Cc3ccccc3)c(=O)n3nc(-c4ccccc4)c(=O)cc23)cc1 | 0.5 | -0.8 | -7.2 | -0.7 | 107.6
O=C(NC1CCCC1)c1cnn2c(C(F)(F)F)cc(-c3ccc4c(c3)OCO4)nc12 | -31.8 | 2.5 | 11.6 | 59.8*[fluorescence artefact?] | 136.5
Cc1cc(S(=O)(=O)Nc2ccccc2C(=O)O)ccc1Cl | -8.1 | -2.7 | 0.2 | 1.5 | 123.2
CCOc1cccc(NC(=O)C2CCCN(S(=O)(=O)c3ccc(-n4cnnn4)cc3)C2)c1 (stereo not given) | -1.1 | -3.1 | 2.6 | -8.3 | 236.9*[fluorescence artefact?]
CC(=O)c1oc2ccccc2c1NC(=O)COC(=O)c1ccc(-n2nc(C)cc2C)cc1 | 32.5 | . | -0.7 | 75.0*[fluorescence artefact?] | 79.2
CN(C)c1ncc(C2=C(Cl)C(=O)C(N3CCCC3)=C(Cl)C2=O)s1 | 94.5*[fluorescence artefact?] | 39.4* | 26.4 | 97.3*[fluorescence artefact?] | 9.3
SMILES | ERb SRC1 inh | FAK inh | Smad3 inh | ERa SRC1 inh | ERa SRC1 pot
O=c1ccnc(SCc2ccc(Cl)cc2)[nH]1 | . | . | -8.1 | . | .
CCOc1cc(OCC)cc(C(=O)O)c1 | 10.2 | -2.6 | -0.3 | 98.9*[fluorescence artefact?] | 95.7
CCSc1nnc(NC(=O)C2Cc3ccccc3CN2C(=O)c2ccco2)s1 (stereo not given) | 43.3 | 12.6 | 9.3 | 52.5* | 128.4
Nc1nc(N)c(N=Nc2ccc(C(=O)O)c(O)c2)c(N)n1 | . | . | 54.9* | . | .
CCN1C(=O)/C(=C2\C=Cc3ccccc3N2CC)SC1=S | . | 1.2 | . | . | .
Cc1cc(C)n(-c2nc3c(c(=O)n(Cc4ccc(Cl)c(Cl)c4)c(=O)n3C)n2C)n1 | 33.6 | 1.6 | 14.8 | 60.4*[fluorescence artefact?] | 109.0
CCOC(=O)Cc1ccc(NS(=O)(=O)c2ccc(SC)cc2)cc1 | 17.7 | -0.8 | 2.8 | 54.0* | 51.6
COc1ccc(S(=O)(=O)N(C)c2ccc(C(=O)NCCC(C)C)cc2)cc1 | 0.8 | -0.8 | 68.8* | 6.7 | 115.7
CCOc1ccc2nnc(-c3ccc(Br)cc3)n2n1 | -2.9 | -6.9 | 6.0 | 9.5 | 137.8
CCOc1ccc(Cn2nnc(C(=O)Nc3cc(OC)cc(OC)c3)c2N)cc1 | 9.0 | 1.6 | -9.6 | 18.1 | 257.1*[fluorescence artefact?]
CCc1c(C(=O)NNC(=S)NCC(C)C)csc1C | . | 2.1 | . | . | .
O=C(c1noc2c1CCc1ccccc1-2)N1CCc2ccccc2C1 | 0.1 | . | 13.7 | 3.6 | 94.3
C=C(C)c1cccc(C(C)(C)NC(=O)N2CCCC2)c1 | -5.5 | -0.2 | -3.5 | -11.3 | 100.4
Cc1ccc(-c2nnn(CC(=O)Nc3ccc4nn(-c5ccccc5)nc4c3)n2)o1 | 39.4 | 1.0 | 5.4 | 58.2* | 154.7
Cc1ccc(NS(=O)(=O)c2ccc3c(c2)oc(=O)n3C)cc1F | -5.8 | -10.2 | 11.4 | -7.6 | 221.2*
Cc1ccc2nc(SCC(=O)Nc3ccccc3N3CCOCC3)c(C#N)cc2c1 | 17.2 | -14.5 | -7.3 | 18.9 | 216.8*[fluorescence artefact?]
COc1ccc(CN2CCn3ncc(C(=O)Nc4cc(C)cc(C)c4)c3C2=O)cc1 | 4.7 | 8.9 | -9.1 | 14.5 | 252.0*[fluorescence artefact?]
O=C(Nc1nccs1)c1csc2c1CCCC2 | -6.4 | 4.5 | 6.8 | -3.8 | 97.1
CCOCC(=O)Nc1c(C(=O)Nc2ccc(OC)cc2OC)oc2ccccc12 | 26.9 | 2.4 | 1.0 | 35.2 | 107.5
CSc1nc(SCC(=O)NCc2ccco2)c2c3c(sc2n1)COC(C)(C)C3 | 3.8 | . | -1.5 | 15.3 | 142.9
CN(C)c1ccc(/C=C/C=C2/SC(=S)N(c3ccccc3)C2=O)cc1 | . | -8.2 | . | . | .
O=C(Nc1ccc2nn(-c3ccccc3)nc2c1)c1ccc2c(c1)OCO2 | 35.9 | 10.0 | -18.7 | 51.2* | 181.4
O=C(Nc1ccc(N2CCCC2)cc1)c1cccc(F)c1 | 54.8*[fluorescence artefact?] | 6.2 | -1.4 | 33.0 | 60.0
CC(=O)O[C@H]1CC[C@@]2(C)C(=CC[C@H]3[C@H]2CC[C@]2(C)[C@@H]4[C@@H](C)[C@]5(CC[C@H](C)CN5)O[C@@H]4C[C@@H]32)C1 | . | . | 7.7 | . | .
CCC(=O)Nc1ccc(S(=O)(=O)Nc2cccnc2)cc1 | 77.5*[fluorescence artefact?] | -0.5 | -13.5 | -4.3 | 107.3
Cc1cc(NC(=O)CSc2cn(CCNC(=O)c3ccc(Cl)cc3)c3ccccc23)no1 | 44.0 | . | -9.1 | 69.7* | 57.8
Cc1cc(NC(=O)CSc2nnc(-c3ccc4c(c3)OCCO4)o2)no1 | -0.1 | -2.2 | -40.1 | -18.9 | 326.8*[fluorescence artefact?]
O=S(=O)(c1cc(Cl)ccc1Cl)N1CC2CCCN2c2ccc(C(F)(F)F)cc21 (stereo not given) | . | 0.5 | . | . | .
